# Reference: ChEMBL document CHEMBL3988442, “University of Dundee, Small-Polar-MMV Screening Library” (2021)
# For part of these data: Measured potencies and affinities stand elsewhere.
# How the values were obtained:
# Set-up in all cases: scale not given: direction of the effect not stated beside the values
# [1] = target: Protein translocase subunit SecA (Escherichia coli (strain K12)) (UniProt P10408); test: Assay to Identify E. coli SecA ATPase Inhibitors; format: functional; settings: 30 µM
# [2] = target: T1, Ubiquitin-activating enzyme e1, putative (Leishmania donovani (strain BPK282A1)) (UniProt E9BSI1); test: Leishmania donovani Ubiquitin Activating Enzyme (LdE1); format: functional; settings: 30 µM
# T1 sequence (whole entry): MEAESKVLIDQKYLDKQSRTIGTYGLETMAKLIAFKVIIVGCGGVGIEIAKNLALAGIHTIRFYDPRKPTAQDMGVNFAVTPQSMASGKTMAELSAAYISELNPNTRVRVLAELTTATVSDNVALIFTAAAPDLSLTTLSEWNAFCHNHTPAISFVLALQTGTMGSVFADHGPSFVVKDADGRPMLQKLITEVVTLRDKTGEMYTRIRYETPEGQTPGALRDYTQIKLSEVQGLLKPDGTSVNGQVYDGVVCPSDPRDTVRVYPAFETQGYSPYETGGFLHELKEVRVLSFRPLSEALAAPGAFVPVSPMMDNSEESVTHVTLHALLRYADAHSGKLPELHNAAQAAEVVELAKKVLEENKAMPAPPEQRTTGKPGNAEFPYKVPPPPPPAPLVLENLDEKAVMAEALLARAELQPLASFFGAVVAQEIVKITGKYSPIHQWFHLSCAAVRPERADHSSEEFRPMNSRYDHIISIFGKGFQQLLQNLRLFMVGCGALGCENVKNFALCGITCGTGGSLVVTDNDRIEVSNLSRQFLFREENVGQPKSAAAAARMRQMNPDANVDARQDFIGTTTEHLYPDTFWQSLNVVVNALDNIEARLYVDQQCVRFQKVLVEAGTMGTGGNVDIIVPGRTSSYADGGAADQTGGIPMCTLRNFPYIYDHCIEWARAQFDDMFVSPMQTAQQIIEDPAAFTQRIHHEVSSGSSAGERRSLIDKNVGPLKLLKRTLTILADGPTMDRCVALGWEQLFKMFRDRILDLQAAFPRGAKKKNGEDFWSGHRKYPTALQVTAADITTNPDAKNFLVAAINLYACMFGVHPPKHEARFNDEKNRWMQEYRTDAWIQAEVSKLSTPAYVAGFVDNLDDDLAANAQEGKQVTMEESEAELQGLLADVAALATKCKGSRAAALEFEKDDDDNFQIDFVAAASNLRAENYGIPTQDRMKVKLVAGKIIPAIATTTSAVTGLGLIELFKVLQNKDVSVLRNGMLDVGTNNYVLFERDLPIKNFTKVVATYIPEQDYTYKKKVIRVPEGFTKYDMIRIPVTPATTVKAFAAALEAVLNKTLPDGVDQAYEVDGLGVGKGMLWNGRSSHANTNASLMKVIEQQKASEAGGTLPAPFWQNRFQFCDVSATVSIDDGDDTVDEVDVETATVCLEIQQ
# [3] = target: Sialic acid-binding Ig-like lectin 9 (Homo sapiens) (UniProt Q9Y336); test: Hs-Siglec9 ALPHAscreen SOP 20170721; settings: 10 µM
# Trypanosoma cruzi = test: Trypanosoma cruzi phosphomannomutase and mannose-1-phosphate guanylyltransferase assay; format: functional; settings: 10 µM
# [4] = target: T2, Arginase-2, mitochondrial (Homo sapiens) (UniProt P78540); test: in vitro enzyme assay to detect the production of urea directly proportional to the activity of Arginase II; format: functional; settings: 33.3 µM; also: in the data most compounds retested in dose-response had high values
# T2 sequence (whole entry): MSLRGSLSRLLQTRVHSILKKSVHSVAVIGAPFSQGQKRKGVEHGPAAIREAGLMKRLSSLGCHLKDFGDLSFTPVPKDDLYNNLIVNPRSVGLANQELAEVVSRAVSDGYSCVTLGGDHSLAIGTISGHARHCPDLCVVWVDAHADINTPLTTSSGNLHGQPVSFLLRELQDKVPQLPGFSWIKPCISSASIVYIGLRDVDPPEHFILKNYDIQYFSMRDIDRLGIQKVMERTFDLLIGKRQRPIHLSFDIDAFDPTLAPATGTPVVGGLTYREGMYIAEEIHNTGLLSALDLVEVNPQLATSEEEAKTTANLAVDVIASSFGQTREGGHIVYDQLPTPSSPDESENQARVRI
# [5] = target: T3, Proteasome subunit beta (Trypanosoma cruzi) (UniProt O96673); test: Trypanosoma cruzi proteasome chymotrypsin-like activity (TcProtChymo) assay.; also: in the data most compounds retested in dose-response had high values; format: functional; settings: 9.37 µM
# T3 sequence (whole entry): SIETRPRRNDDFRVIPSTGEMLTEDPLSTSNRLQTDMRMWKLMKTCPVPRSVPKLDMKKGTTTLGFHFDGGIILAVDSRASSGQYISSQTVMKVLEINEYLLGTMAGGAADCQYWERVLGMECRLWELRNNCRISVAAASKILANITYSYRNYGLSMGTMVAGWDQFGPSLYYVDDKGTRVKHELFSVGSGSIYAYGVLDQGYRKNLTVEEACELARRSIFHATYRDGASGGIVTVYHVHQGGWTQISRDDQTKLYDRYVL
# Homo sapiens = species on record: Homo sapiens; test: To identify inhibition of the IFN signalling (Jak-Stat) pathway via expression of an eGFP reporter gene under the control of an IFN-stimulated response element (ISRE) containing MxA promoter.; format: functional; settings: 30 µM
# [6] = target: T4, Tyrosyl-tRNA synthetase, putative (Trypanosoma cruzi (strain CL Brener)) (UniProt Q4DSP6); test: Trypanosoma cruzi tyrosyl tRNA synthetase (TcYRS) _High Tyrosine SOP; format: functional; settings: 30 µM; also: in the data most compounds retested in dose-response had high values
# T4 sequence (whole entry): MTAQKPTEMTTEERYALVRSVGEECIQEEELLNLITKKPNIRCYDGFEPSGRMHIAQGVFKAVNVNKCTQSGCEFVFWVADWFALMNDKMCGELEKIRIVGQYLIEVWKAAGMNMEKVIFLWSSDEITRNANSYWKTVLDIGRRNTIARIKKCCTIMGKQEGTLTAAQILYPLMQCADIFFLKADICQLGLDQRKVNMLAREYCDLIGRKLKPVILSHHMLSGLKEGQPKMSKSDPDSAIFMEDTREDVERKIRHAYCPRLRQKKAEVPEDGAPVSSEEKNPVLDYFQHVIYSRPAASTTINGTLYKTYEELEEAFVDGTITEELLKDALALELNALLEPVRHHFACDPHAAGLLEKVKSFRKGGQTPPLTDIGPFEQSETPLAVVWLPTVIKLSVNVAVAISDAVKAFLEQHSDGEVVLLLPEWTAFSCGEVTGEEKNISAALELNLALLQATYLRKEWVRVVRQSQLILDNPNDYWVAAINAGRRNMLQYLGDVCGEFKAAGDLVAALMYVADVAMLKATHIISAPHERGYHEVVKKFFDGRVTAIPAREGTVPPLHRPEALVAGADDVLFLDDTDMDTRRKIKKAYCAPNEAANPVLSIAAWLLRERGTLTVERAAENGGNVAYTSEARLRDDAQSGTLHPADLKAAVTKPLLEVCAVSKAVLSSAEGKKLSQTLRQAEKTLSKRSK
# [7] = target: T4, Tyrosyl-tRNA synthetase, putative (Trypanosoma cruzi (strain CL Brener)); test: Trypanosoma cruzi tyrosyl tRNA synthetase (TcYRS) SOP; format: functional; settings: 30 µM
# [8] = target: Chromo domain-containing protein 1 (Saccharomyces cerevisiae (strain ATCC 204508 / S288c) (Baker's yeast)) (UniProt P32657); test: ScCHD-1 Enzyme Inhibition Assay; format: functional; settings: 30 µM; also: in the data most compounds retested in dose-response had high values
# Chromo domain-containing protein 1 (Saccharomyces cerevisiae (strain ATCC 204508 / S288c) (Baker's yeast)), sequence (P32657 whole entry, the tested form may be a part): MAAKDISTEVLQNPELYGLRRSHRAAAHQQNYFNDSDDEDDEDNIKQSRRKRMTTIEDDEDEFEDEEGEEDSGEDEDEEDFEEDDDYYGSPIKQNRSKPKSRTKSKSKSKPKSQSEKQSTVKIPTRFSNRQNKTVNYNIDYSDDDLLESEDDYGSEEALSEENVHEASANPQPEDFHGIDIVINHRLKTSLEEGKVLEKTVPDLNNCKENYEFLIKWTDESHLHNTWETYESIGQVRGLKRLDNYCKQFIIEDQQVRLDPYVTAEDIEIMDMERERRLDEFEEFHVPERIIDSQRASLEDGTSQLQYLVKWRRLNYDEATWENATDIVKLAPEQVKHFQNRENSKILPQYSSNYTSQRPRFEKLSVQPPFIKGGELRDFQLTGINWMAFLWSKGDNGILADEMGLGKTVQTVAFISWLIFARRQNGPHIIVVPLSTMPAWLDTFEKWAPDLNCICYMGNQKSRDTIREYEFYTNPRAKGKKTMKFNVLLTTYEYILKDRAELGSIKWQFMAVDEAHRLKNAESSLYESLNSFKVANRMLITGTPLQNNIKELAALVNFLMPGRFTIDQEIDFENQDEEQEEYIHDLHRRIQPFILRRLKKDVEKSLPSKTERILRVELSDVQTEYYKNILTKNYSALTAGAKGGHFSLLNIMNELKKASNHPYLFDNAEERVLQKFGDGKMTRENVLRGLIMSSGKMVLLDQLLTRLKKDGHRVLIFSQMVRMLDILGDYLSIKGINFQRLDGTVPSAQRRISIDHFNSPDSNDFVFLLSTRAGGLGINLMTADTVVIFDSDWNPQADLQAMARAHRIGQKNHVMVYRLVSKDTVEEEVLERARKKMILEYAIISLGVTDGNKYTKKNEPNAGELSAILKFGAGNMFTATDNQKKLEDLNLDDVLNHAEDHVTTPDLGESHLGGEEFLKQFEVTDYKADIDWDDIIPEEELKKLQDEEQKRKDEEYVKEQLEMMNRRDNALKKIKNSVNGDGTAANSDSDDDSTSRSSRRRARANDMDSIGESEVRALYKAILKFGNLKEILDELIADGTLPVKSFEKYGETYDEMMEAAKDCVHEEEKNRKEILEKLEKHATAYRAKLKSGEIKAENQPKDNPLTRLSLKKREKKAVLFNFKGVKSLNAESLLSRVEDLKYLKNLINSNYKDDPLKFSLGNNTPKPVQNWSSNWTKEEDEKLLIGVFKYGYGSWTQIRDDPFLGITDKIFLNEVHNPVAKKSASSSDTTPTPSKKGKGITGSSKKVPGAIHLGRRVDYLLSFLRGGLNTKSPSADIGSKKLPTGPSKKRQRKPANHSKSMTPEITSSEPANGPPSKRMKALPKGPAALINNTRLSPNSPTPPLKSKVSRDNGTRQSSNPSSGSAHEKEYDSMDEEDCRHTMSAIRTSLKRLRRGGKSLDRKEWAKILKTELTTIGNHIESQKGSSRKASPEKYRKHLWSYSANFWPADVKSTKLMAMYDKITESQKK
# Protein translocase subunit SecA (Escherichia coli (strain K12)), sequence (P10408 whole entry): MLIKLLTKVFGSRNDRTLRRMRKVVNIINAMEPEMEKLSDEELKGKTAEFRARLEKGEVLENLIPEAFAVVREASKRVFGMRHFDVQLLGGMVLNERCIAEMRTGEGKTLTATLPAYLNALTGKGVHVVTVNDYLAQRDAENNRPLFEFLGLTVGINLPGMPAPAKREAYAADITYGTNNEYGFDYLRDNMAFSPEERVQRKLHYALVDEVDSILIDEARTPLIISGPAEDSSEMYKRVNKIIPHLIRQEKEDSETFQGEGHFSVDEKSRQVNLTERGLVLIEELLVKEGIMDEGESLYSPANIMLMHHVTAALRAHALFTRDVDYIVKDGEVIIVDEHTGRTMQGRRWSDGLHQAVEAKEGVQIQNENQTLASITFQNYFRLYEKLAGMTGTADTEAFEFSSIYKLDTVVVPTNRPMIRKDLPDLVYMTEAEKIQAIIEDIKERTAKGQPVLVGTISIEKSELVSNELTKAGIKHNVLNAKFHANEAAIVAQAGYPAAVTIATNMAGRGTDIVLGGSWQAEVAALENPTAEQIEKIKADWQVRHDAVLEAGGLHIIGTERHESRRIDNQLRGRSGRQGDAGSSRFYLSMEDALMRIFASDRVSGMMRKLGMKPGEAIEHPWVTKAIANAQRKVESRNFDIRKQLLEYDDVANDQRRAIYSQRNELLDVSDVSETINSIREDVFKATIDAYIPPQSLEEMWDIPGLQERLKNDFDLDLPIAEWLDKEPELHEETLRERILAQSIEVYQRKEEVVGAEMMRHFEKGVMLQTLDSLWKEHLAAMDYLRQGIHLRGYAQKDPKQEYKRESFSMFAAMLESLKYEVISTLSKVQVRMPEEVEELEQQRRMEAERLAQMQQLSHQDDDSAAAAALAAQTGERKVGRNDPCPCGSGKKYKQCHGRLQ
# Sialic acid-binding Ig-like lectin 9 (Homo sapiens), sequence (Q9Y336 whole entry): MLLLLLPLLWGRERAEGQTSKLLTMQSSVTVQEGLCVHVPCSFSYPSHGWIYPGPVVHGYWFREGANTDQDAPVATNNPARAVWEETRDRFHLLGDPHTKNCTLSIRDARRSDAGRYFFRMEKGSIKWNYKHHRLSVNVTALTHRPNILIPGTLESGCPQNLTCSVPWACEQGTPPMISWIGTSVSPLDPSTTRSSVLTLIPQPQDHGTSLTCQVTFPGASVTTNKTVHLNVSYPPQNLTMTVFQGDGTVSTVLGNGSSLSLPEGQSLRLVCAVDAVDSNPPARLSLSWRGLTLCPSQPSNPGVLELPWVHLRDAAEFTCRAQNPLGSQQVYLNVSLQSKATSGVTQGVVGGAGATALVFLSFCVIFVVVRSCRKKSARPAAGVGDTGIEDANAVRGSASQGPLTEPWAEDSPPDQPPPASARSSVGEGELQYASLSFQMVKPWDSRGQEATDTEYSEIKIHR
SMILES,Percent Effect [1],Percent Effect [2],Percent Effect [3],Percent Effect (Trypanosoma cruzi),Percent Effect [4],Percent Effect [5],Percent Effect (Homo sapiens),Percent Effect [6],Percent Effect [7],Percent Effect [8]
CCO[C@@H]1CO[C@@]2(CCCN(S(=O)(=O)c3cccnc3)C2)C1,-2.66%,11.7%,-9.59%,-4.97%,3.64%,18.3%,6.27%,5.79%,5.13%,2.99%
Cc1ccc(CN2CCC(c3nnc(CN4CCCCC4)n3C)CC2)o1,-5.23%,0%,2.13%,-0.873%,-0.35%,5.99%,1.11%,1.6%,4.88%,3.06%
CCN(C)c1ncnc2c1CCN(Cc1ccoc1)CC2,-6.65%,19.5%,-3.79%,8.86%,-7.69%,18.8%,-6.57%,3.68%,15.4%,-1.25%
Cc1cn2c(n1)CCC(NC(=O)c1c[nH]c(C)n1)C2 (stereo not given),-6.87%,-10.7%,1.48%,3.61%,0%,10.9%,17.2%,3.68%,7.69%,-13.6%
CC(C)c1ncc(S(C)(=O)=O)c(C2CCCNC2)n1 (stereo not given),-5.26%,10.8%,16.7%,6.11%,14.3%,3.94%,-1.56%,6.92%,17.1%,-3.61%
Cc1[nH]c(=O)c(C#N)cc1C(=O)N1C[C@@H](CN2CCCC2)C[C@H](CO)C1,-6.79%,-8.11%,-1.68%,-2.81%,3.85%,-5.82%,21.2%,-0.532%,-2.44%,2.93%
Cc1ccccc1N1CC2(CCN(S(=O)(=O)C3CC3)C2)CC1=O (stereo not given),0.787%,16.9%,-5.74%,-5.07%,4.57%,17.4%,11.8%,3.87%,10%,-8.76%
CCOCC1CN(Cc2ccc(OC)cc2)Cc2nn(C)cc21 (stereo not given),-9.46%,3.9%,2.27%,-1.46%,0.405%,9.62%,15.7%,2.63%,2.56%,0.496%
OC(COc1ccccc1)CN1CCc2c(ncn2C2CC2)C1 (stereo not given),-6.24%,8%,5.27%,-6.02%,-1.77%,3.65%,15.6%,5.79%,7.69%,-12.1%
O=C1C(NCc2nnc3n2CCCC3)CCN1c1ccccc1 (stereo not given),-2.98%,10.3%,-1.63%,8.17%,7.79%,-2.99%,18.5%,3.35%,13.2%,-2.81%
Cc1nn(C)c(N(C)C)c1CNCc1ccc(OCC(N)=O)cc1,-3.65%,8%,0.758%,-2.61%,-1.33%,13.2%,-6%,5.79%,7.69%,-13.9%
CCn1nc2c(cc1=O)CN(Cc1nc(CCOC)no1)CC2,-2.71%,5.13%,-1.28%,4.6%,9.43%,0.427%,4.98%,0.478%,8.43%,-3.33%
